Data from PubChem BioAssay AID1159580 (chemical genetic matrix, 2015).
Screen size: about 5,500 compounds; about 2,000 (36%) were called active. About 18% were inconclusive and are not listed. Cut-off read from the data, not from the text of the source: active = normalized growth mostly below about 0.91 (no sharp cut-off); inconclusive = no clear call, values can overlap the other calls; inactive = mostly above about 0.92. The list shows a part of the results.

Experiment: chemical genetic growth profiling, strain panel (AID 1159580);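 note: tested at 20 µM; growth read once vehicle control cultures reached saturation at 30 °C; 1 = growth at the plate median or of vehicle wells; lower values mean less growth of the strain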
Conditions: growth OD

Measured: normalized growth

C=NC(C(=O)NC1C(=O)N2C1SC(C)(C)C2C(=O)O)c1ccccc1 (configuration not stated)
inactive: S. cerevisiae deletion strains, locus YJR075W, strain HOC1, active compounds read low 0.991 | S. cerevisiae deletion strains, locus YKL009W, strain mrt4, active compounds read low 1.02 | S. cerevisiae deletion strains, locus YKL068W, active compounds read low 1.02 | S. cerevisiae deletion strains, locus YKL085W, strain MDH1 (second series), active compounds read low 1.04 | S. cerevisiae deletion strains, locus YKL085W, strain MDH1, active compounds read low 1.04 | S. cerevisiae deletion strains, locus YKL160W, strain elf1, active compounds read low 0.98 | S. cerevisiae deletion strains, locus YKL190W, strain CNB1, active compounds read low 1.01 | S. cerevisiae deletion strains, locus YKR001C, strain vps1, active compounds read low 1.02 | S. cerevisiae deletion strains, locus YKR026C, strain gcn3, active compounds read low 0.999 | S. cerevisiae deletion strains, locus YKR091W, strain srl3, active compounds read low 0.999 | S. cerevisiae deletion strains, locus YLL001W, strain dnm1, active compounds read low 0.943 | S. cerevisiae deletion strains, locus YLL026W, active compounds read low 1.01 | S. cerevisiae deletion strains, locus YLL041C, strain sdh2, active compounds read low 0.996 | S. cerevisiae deletion strains, locus YLR027C, strain aat2, active compounds read low 1.02 | S. cerevisiae deletion strains, locus YLR039C, strain RIC1, active compounds read low 1.03 | S. cerevisiae deletion strains, locus YLR058C, strain SHM2, active compounds read low 1.01 | S. cerevisiae deletion strains, locus YLR102C, strain apc9, active compounds read low 1.02 | S. cerevisiae deletion strains, locus YLR113W, strain HOG1, active compounds read low 1.01 | S. cerevisiae deletion strains, locus YLR221C, strain rsa3, active compounds read low 1.06 | S. cerevisiae deletion strains, locus YLR258W, strain gsy2, active compounds read low 1.01 | S. cerevisiae deletion strains, locus YLR262C, strain YPT6 (second series), active compounds read low 1.01 | S. cerevisiae deletion strains, locus YLR262C, strain YPT6, active compounds read low 1.06 | S. cerevisiae deletion strains, locus YLR268W, strain sec22, active compounds read low 1.01 | S. cerevisiae deletion strains, locus YLR320W, strain mms22, active compounds read low 1.07 | S. cerevisiae deletion strains, locus YLR330W, strain CHS5, active compounds read low 1.01 | S. cerevisiae deletion strains, locus YLR342W, strain FKS1 (second series), active compounds read low 1.03 | S. cerevisiae deletion strains, locus YLR342W, strain FKS1, active compounds read low 1.02 | S. cerevisiae deletion strains, locus YLR357W, strain rsc2, active compounds read low 0.912 | S. cerevisiae deletion strains, locus YLR370C, strain arc18, active compounds read low 1.01 | S. cerevisiae deletion strains, locus YLR371W, strain rom2, active compounds read low 1.02 | S. cerevisiae deletion strains, locus YLR384C, strain iki3, active compounds read low 0.999 | S. cerevisiae deletion strains, locus YLR418C, strain cdc73, active compounds read low 1.02 | S. cerevisiae deletion strains, locus YML016C, strain PPZ1, active compounds read low 1.01 | S. cerevisiae deletion strains, locus YML032C, strain rad52, active compounds read low 1.02 | S. cerevisiae deletion strains, locus YML120C, strain ndi1, active compounds read low 0.972 | S. cerevisiae deletion strains, locus YML124C, strain tub3, active compounds read low 1.01 | S. cerevisiae deletion strains, locus YMR058W, strain fet3, active compounds read low 0.987 | S. cerevisiae deletion strains, locus YMR078C, strain ctf18, active compounds read low 1.01 | S. cerevisiae deletion strains, locus YMR125W, strain sto1, active compounds read low 0.929 | S. cerevisiae deletion strains, locus YMR129W, active compounds read low 1 | S. cerevisiae deletion strains, locus YMR205C, strain PFK2, active compounds read low 0.982 | S. cerevisiae deletion strains, locus YMR223W, strain ubp8, active compounds read low 1.02 | S. cerevisiae deletion strains, locus YMR231W, strain pep5, active compounds read low 1.01 | S. cerevisiae deletion strains, locus YMR263W, strain SAP30, active compounds read low 1.01 | S. cerevisiae deletion strains, locus YMR307W, strain GAS1, active compounds read low 0.993 | S. cerevisiae deletion strains, locus YNL067W, strain RPL9B, active compounds read low 0.996 | S. cerevisiae deletion strains, locus YNL071W, strain lat1, active compounds read low 0.998 | S. cerevisiae deletion strains, locus YNL128W, strain TEP1, active compounds read low 1 | S. cerevisiae deletion strains, locus YNL153C, strain GIM3, active compounds read low 1.01 | S. cerevisiae deletion strains, locus YNL183C, strain NPR1, active compounds read low 0.944 | S. cerevisiae deletion strains, locus YNL209W, strain ssb2, active compounds read low 0.994 | S. cerevisiae deletion strains, locus YNL233W, strain BNI4, active compounds read low 1.02 | S. cerevisiae deletion strains, locus YNL248C, strain rpa49, active compounds read low 0.975 | S. cerevisiae deletion strains, locus YNL250W, strain rad50, active compounds read low 1.01 | S. cerevisiae deletion strains, locus YNL271C, strain bni1, active compounds read low 1.02 | S. cerevisiae deletion strains, locus YNL298W, strain CLA4, active compounds read low 1.02 | S. cerevisiae deletion strains, locus YNL307C, strain MCK1, active compounds read low 1.02 | S. cerevisiae deletion strains, locus YNL322C, strain KRE1 (second series), active compounds read low 0.991 | S. cerevisiae deletion strains, locus YNL322C, strain KRE1, active compounds read low 1.01 | S. cerevisiae deletion strains, locus YNR049C, strain mso1, active compounds read low 0.998 | S. cerevisiae deletion strains, locus YNR052C, strain pop2, active compounds read low 1.02 | S. cerevisiae deletion strains, locus YOL006C, strain TOP1, active compounds read low 1.05 | S. cerevisiae deletion strains, locus YOL012C, strain htz1 0.974 | S. cerevisiae deletion strains, locus YOL147C, strain pex11, active compounds read low 1.01 | S. cerevisiae deletion strains, locus YOR001W, strain rrp6, active compounds read low 1.03 | S. cerevisiae deletion strains, locus YOR061W, strain CKA2, active compounds read low 1.02 | S. cerevisiae deletion strains, locus YOR069W, strain VPS5, active compounds read low 1.01 | S. cerevisiae deletion strains, locus YOR070C, strain gyp1, active compounds read low 1.03 | S. cerevisiae deletion strains, locus YOR080W, strain dia2, active compounds read low 1 | S. cerevisiae deletion strains, locus YOR083W, strain WHI5, active compounds read low 0.989 | S. cerevisiae deletion strains, locus YOR106W, strain vam3, active compounds read low 0.947 | S. cerevisiae deletion strains, locus YOR136W, strain idh2, active compounds read low 1.02 | S. cerevisiae deletion strains, locus YOR144C, strain elg1, active compounds read low 1.01 | S. cerevisiae deletion strains, locus YOR184W, strain ser1, active compounds read low 1.05 | S. cerevisiae deletion strains, locus YOR231W, strain MKK1, active compounds read low 1 | S. cerevisiae deletion strains, locus YOR265W, strain rbl2, active compounds read low 1 | S. cerevisiae deletion strains, locus YOR270C, strain vph1, active compounds read low 0.993 | S. cerevisiae deletion strains, locus YOR290C, strain snf2, active compounds read low 0.95 | S. cerevisiae deletion strains, locus YOR316C, strain cot1, active compounds read low 1.01 | S. cerevisiae deletion strains, locus YPL051W, strain arl3, active compounds read low 1 | S. cerevisiae deletion strains, locus YPL055C, strain LGE1, active compounds read low 1.02 | S. cerevisiae deletion strains, locus YPL078C, strain atp4, active compounds read low 0.957 | S. cerevisiae deletion strains, locus YPL106C, strain sse1, active compounds read low 0.983 | S. cerevisiae deletion strains, locus YPL240C, strain hsp82, active compounds read low 1.01 | S. cerevisiae deletion strains, locus YPL241C, strain CIN2, active compounds read low 1.01 | S. cerevisiae deletion strains, locus YPL256C, strain CLN2, active compounds read low 0.994 | S. cerevisiae deletion strains, locus YPR119W, strain clb2, active compounds read low 1 | S. cerevisiae deletion strains, locus YPR141C, strain kar3, active compounds read low 1.01 | S. cerevisiae deletion strains, locus YPR163C, strain tif3, active compounds read low 1.02 | S. cerevisiae deletion strains, locus YPR167C, strain met16, active compounds read low 1.02 | S. cerevisiae deletion strains, strain wtn01, active compounds read low 1.01 | S. cerevisiae strains, strain wild type, active compounds read low 1.01
